Experimental data reported in PubChem BioAssay AID624330 (Southern Research Specialized Biocontainment Screening …, 2012).
Out of some 340,000 compounds screened, about 2,100 (0.62%) were called active.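 The calls were made as follows: active = first-screen hits whose inhibition reached a set limit at any dose in the follow-up dose series; inconclusive = inhibition above the set first-screen limit but never retested; inactive = the rest.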 A selection follows. Measured potencies and affinities stand elsewhere.

The compounds below were run against Rac GTPase-activating protein 1 (Homo sapiens) (UniProt Q9H0H5) (assay: MgcRacGAP GTPase-activating activity inhibitors, confirmation, biochemical, ADP Hunter fluorescence, primary and confirmatory (AID 624330;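 also: fluorescence reports GDP produced by GAP-driven GTP hydrolysis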)). Conditions: MgcRacGAP-stimulated Rac1 GTP hydrolysis, at 30 µM, stronger effect = higher value, GST-tagged Rac1 F28L mutant substrate.
Sequence of Rac GTPase-activating protein 1 (Homo sapiens) (Q9H0H5 whole entry, looked up): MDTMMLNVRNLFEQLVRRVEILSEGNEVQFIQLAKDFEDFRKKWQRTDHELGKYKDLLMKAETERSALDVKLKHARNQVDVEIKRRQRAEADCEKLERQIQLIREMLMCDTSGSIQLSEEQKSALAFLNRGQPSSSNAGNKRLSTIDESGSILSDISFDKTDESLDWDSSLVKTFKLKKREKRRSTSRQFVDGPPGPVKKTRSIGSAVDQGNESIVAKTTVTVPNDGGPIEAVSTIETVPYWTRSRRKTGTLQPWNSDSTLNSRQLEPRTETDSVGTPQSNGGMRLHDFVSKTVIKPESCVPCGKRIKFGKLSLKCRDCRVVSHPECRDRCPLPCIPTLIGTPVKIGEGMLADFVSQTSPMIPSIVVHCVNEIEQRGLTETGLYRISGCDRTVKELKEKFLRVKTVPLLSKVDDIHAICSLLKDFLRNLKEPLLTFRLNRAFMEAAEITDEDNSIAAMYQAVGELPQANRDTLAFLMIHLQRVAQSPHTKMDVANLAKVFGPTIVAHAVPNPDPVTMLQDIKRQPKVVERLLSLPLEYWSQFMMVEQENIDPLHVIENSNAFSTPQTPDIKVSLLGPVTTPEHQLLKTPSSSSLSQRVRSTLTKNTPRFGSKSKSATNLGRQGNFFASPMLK

inhibition, inactive:
N#CC1(Nc2ccc(S(N)(=O)=O)cc2)CCCC1 2.96%, Cc1ccc2c(C(=O)CN3CCCCC3)c(C)[nH]c2c1 3.73%, COC(=O)c1cc(C(=O)Nc2nnc(C3CC3)s2)cc([N+](=O)[O-])c1 11.3%, O=C(CSc1ccc(Br)cc1)NCC1(N2CCCCC2)CCCCC1 5.48%, CCC1(CC)NC(=O)N(CC(=O)OC(C)C(=O)Nc2ccccc2OC)C1=O (configuration not stated) 1.87%, COc1ccc(C(=O)N2CCC(CCC(=O)Nc3cccc(C)c3)CC2)cc1 5.31%, COc1ccc(N2CCC(CNC(=S)Nc3c(C)cc(C)cc3C)C2)cc1 (configuration not stated) 23.7%, COc1ccc(N2CCN(C(=S)Nc3cccc(C)c3)CC2)cc1 14.2%, COc1ccc(N2CCC(CNC(=O)Nc3ccc(Cl)cc3)C2)cc1 (configuration not stated) 23.3%, CCOc1ccc(NC(=O)NCC2CCN(c3ccc(OC)cc3)C2)cc1 (configuration not stated) 5.23%, CCc1ccc(NC(=O)NCC2CCN(c3ccc(OC)cc3)C2)cc1 (configuration not stated) 10.4%, CCc1cccc(C)c1NC(=S)NCC1CCN(c2ccc(OC)cc2)C1 (configuration not stated) 26.6%, COc1ccc(N2CCC(CNC(=O)Nc3ccc(C)c(C)c3)C2)cc1 (configuration not stated) 36.2%, COCC(C)n1c(C)cc(C(=O)CN2c3cccc4cccc(c34)S2(=O)=O)c1C (configuration not stated) 6.1%, O=C(CN(Cc1ccc(Br)cc1)S(=O)(=O)c1ccccc1)NCc1ccccn1 11.6%, C/C(=N\NC(=O)CSc1nc2ccccc2s1)c1cccnc1 2.25%, COc1cc(OC)c(NC(=O)CCNS(=O)(=O)c2ccc3c(c2)CC(C)N3C(C)=O)cc1Cl (configuration not stated) -10.2%, COc1cc(/C=N/NC(=O)c2c(C)nc3ccc(Cl)cn23)cc(OC)c1OC 0.19%, COc1ccc(NC(=O)c2ccc(CN3CCc4ccccc4C3)cc2)cc1OC 4.51%, COc1ccc(C(=O)/C=C/c2ccc(O)cc2)c(O)c1CC=C(C)C 7.57%, COc1ccc(C(=O)/C=C/c2ccc(O)cc2)c(O)c1C/C=C(\C)CCC=C(C)C 1.5%, CCCOc1ccc(OCCN2CCCC(C)C2)cc1 (configuration not stated) 20%, O=C(CSc1ncnc2sccc12)NCc1ccc2c(c1)OCO2 4.24%, O=[N+]([O-])c1cccc(S(=O)(=O)c2cccc([N+](=O)[O-])c2)c1 4.34%, Nc1cccc([N+](=O)[O-])c1 0.03%, CN(C)c1ccc(/C=N/NC(=O)c2ccc3c(c2)OCO3)cc1 16.6%, Cc1c(F)cccc1NS(=O)(=O)c1ccc2c(c1)n(C)c(=O)c(=O)n2C -0.09%, Cc1c(CN2CCC(C(=O)Nc3cccc(-c4cccc(Cl)c4)c3)CC2)cnn1C 11.7%, Cn1c(SCc2ccccc2)nc2c1c(=O)[nH]c(=O)n2C -7.97%, C#CCNC(=O)C1=C[C@@H](C(C)(C)C)C[C@@H](OCc2ccc(CO)cc2)O1 7.54%, O=c1cc(-c2ccc(O)cc2)oc2cc(O)cc(O)c12 14.4%, O=c1cc(-c2ccccc2)oc2cccc(O)c12 0.53%, O=c1cc(-c2ccc(O)c(O)c2)oc2ccc3ccccc3c12 2.51%, COc1ccc(-c2cc(=O)c3c(O)cc(O)cc3o2)cc1 -5.2%, COc1cccc(/C=C/C(=O)OCC(=O)Nc2nnc(-c3ccccc3)o2)c1 4.25%, Cc1c(NC(=O)c2ccc(S(=O)(=O)Nc3ccccc3F)cc2)c(=O)n(-c2ccccc2)n1C 4.66%, Cc1c(C=O)c2ccccc2n1CC(=O)N1CCc2ccccc2C1 10.2%, O=C(CC(c1ccccc1)c1ccccc1O)NCc1ccco1 (configuration not stated) 15.2%, O=S1c2ccccc2Oc2ccccc21 -3.3%, O=C1c2ccccc2OCOc2ccccc21 2.81%, CCCCn1c(CN2C(=O)c3ccccc3C2=O)nc2ccccc2c1=O 4.82%, CCOC(=O)C1CCCN(S(=O)(=O)c2ccc3ccccc3c2)C1 (configuration not stated) 3.67%, CCOc1ccc(NC(=O)C(C)NC(=O)c2ccccc2Cl)cc1S(=O)(=O)N1CCCC1 (configuration not stated) -0.23%, COC(=O)c1c(NC(=O)CSc2nccn2C)sc(C)c1C -3.2%, CCOC(=O)c1cc(NC(=O)CNCC(c2ccccc2)N(C)C)cc(C(=O)OCC)c1 (configuration not stated) 16.1%, COc1ccc(Cl)cc1NC(=O)CNCC(c1ccccc1)N(C)C (configuration not stated) 21.9%, COc1ccc(CCNC(=O)CSc2ccccc2)cc1OC -5.12%, COc1ccc(CCNC(=O)Cc2ccccc2)cc1OC 10%, Cc1ccc(Cl)cc1NC(=O)CNCC(c1ccccc1)N(C)C (configuration not stated) 30.3%, Cc1cc(NC(=O)CNCC(c2ccccc2)N(C)C)c([N+](=O)[O-])cc1C (configuration not stated) 13.9%, COc1ccc(C)cc1S(=O)(=O)N(C)CC(=O)N1CCC(C(N)=O)CC1 -7.33%, O=C(CSCC(=O)OCn1nnc2ccccc2c1=O)Nc1ccc(Cl)cc1 7.19%, CCc1nc(N2CCC3(CC2)OCCO3)c2nnn(Cc3ccccc3)c2n1 0%, CCCn1c(=NC(=O)CCS(=O)(=O)c2ccccc2)sc2cc(S(N)(=O)=O)ccc21 -5.12%, CCC(=O)N1CCC(c2ccc(OC)cc2)=N1 1.71%, CCC(=O)Nc1nnc(S(=O)(=O)N(CC)c2cc(C)cc(C)c2)s1 3.75%, Cc1ccc2nc(-c3ccncc3)c(NC3CCCC3)n2c1 -17.4%, Cc1ccn2c(NC3CCCC3)c(-c3ccsc3)nc2c1 13.1%, O=C(Nc1ccc(Cl)cc1)C1CCN(C(=O)c2cccs2)CC1 6.08%, Cc1ccc2occ(C(c3nnnn3Cc3ccccc3)N3CCOCC3)c(=O)c2c1 (configuration not stated) 7.16%, O=C(NN=Cc1ccc(F)cc1)C1CC1 6.86%, O=[N+]([O-])c1ccc(C=NNC(=S)NN=Cc2ccc([N+](=O)[O-])cc2)cc1 -0.77%, C=C1CC(C(=O)N/N=C/c2ccccc2)C1 11.8%, O=C(NN=Cc1ccc(O)cc1)C(=O)NN=Cc1ccc(O)cc1 28.3%, O=C(Nc1cccc(NC(=O)c2ccco2)c1)c1ccc2c(c1)OCCO2 2.32%, O=C(Nc1ccc(NC(=O)c2ccc3c(c2)OCCO3)cc1)c1ccccc1 1.42%, O=C(NC1CCCCCC1)c1ccc[nH]c1=S 5.17%, COc1ccc(NC(=O)CSc2nnc3ccc(-c4cccnc4)nn23)c(OC)c1 -2.52%, COc1ccc(/C=N\N=C2/SC(CC(=O)O)C(=O)N2c2ccc(O)cc2)cc1 (configuration not stated) 3.73%, O=C1CS/C(=N/N=C/c2ccccc2)N1c1ccc(O)cc1 8.23%, COc1ccc(/C=N\N=C2/SC(CC(=O)O)C(=O)N2c2ccc(O)cc2)cc1OC (configuration not stated) 2.46%, COc1ccc(/C=N/N=C2\SCC(=O)N2c2c(C)n(C)n(-c3ccccc3)c2=O)cc1OC 5.82%, O=C(NCCC1=CCCCC1)C(=O)c1c[nH]c2ccccc12 1.95%, Cc1ccc(S(=O)(=O)[N-]c2nc3ccccc3nc2-[n+]2cc(C)cc(C)c2)cc1 9.42%, COc1ccccc1Oc1nnnn1-c1ccc(C(N)=O)cc1 2.99%, CCn1cc(/C=C(\NC(=O)c2ccccc2F)C(=O)N2CCN(C)CC2)c2ccccc21 19%, C[C@@H]1CN(S(=O)C(C)(C)C)[C@@H](CCO)/C1=C\CCO (some centres not stated) 8.46%, Cc1ccc2c(Cl)c(C(=O)Nc3cc(C)on3)sc2c1 4.78%, Cc1cc(NC(=O)c2ccccc2)no1 5.35%, Cc1ccc(S(=O)(=O)c2c(COC(=O)c3ccccc3Cl)c(-c3ccccc3)nn2C)cc1 4.7%, Cc1nc2ccc(NC(=O)CCS(=O)(=O)c3ccc(Cl)cc3)cc2s1 -5.04%, CC(C)CC1NC(=O)N(CC(=O)Nc2ccc3c(c2)CCC3)C1=O (configuration not stated) 9.25%, O=C(NCCS(=O)(=O)c1ccc(Cl)cc1)c1ccc(F)cc1 2.29%, Cc1c(C(=O)Nc2ccc(S(=O)(=O)Nc3ncccn3)cc2)oc2ccc(F)cc12 -2.01%, CC1CCCCN1Cc1ccc(N)cc1 (configuration not stated) 5.78%, CC1CCCCN1Cc1ccc(N(C)C)cc1 (configuration not stated) 9.51%, O=S1(=O)CCN(Cc2cccnc2)CC1 0.02%, O=C(O)C1CCN(Cc2cccnc2)CC1 2.37%, COc1ccc(CN(CCc2ccccc2)Cc2ccccc2)cc1OC 28.5%, O=C(O)CSc1nnc(SCc2cccc3ccccc23)s1 4.86%, CCN(CC)C(=O)CSc1nc2c(sc(=S)n2CC)c(=O)n1-c1ccccc1 2.69%, Cc1ccc(N2C(=O)NC3(CCCCC3)C2=O)cc1 8.08%, COc1ccc(N2C(=O)NC(=O)C2=O)cc1 6.21%, COC(=O)[C@@]12CCCN1[C@H](c1ccc(-c3ccc(Cl)c(Cl)c3)cc1)[C@H]1C(=O)N(C)C(=O)[C@H]12 -9.75%, O=C(CN1CCc2ccccc2C1)Nc1ccccc1F 8.8%, Cc1ccc(NC(=O)C(C)N2CCCC2)cc1Cl (configuration not stated) 13.2%, O=C(CN1CCc2ccccc2C1)Nc1ccccc1Cl 9.11%, CC(=O)c1ccc(N2CCN(C(C)C(=O)Nc3ccc4c(c3)OCCO4)CC2)cc1 (configuration not stated) -0.86%, Cc1cnc(NC(=O)[C@H](C)N2C(=O)C3CCCCC3C2=O)s1 (some centres not stated) 1.01%, Cc1cnc(NC(=O)C(C)N2C(=O)C3CC=CCC3C2=O)s1 (configuration not stated) 5.83%, CN1CCN(CCC(=O)Nc2ccc(F)c(F)c2)CC1 2.01%, CC(C(=O)Nc1ccc2c(c1)OCO2)N1CCC(N2CCCCC2)CC1 (configuration not stated) 26%
